Source: PubChem BioAssay AID2384 (Southern Research Specialized Biocontainment Screening …, 2010)
About 1,100 (48%) of roughly 2,300 compounds were called active. How the calls were made is not given here. The set was probably picked from earlier hits. Some of the results follow. Potency and affinity values are given separately.

Assay: inhibitors in S. typhi counter-screen strain, dose response, counter-screen for PhoP regulon inhibitor project, fluorescence, 4 h (AID 2384)
Conditions: S. typhi GFP reporter counter-screen; series mostly up to 150 µM; inhibition: at the top concentration

Structure (SMILES) | inhibition
O=C(NCc1ccco1)C1CCN(C(=O)c2cc3sccc3n2Cc2ccc(Cl)cc2)CC1 | 4.77% (inactive)
Nc1nc(SCC(=O)N2CCCC2)[nH]c(=O)c1NC(=O)c1cccs1 | 17.8% (inactive)
Clc1ccc(OCc2nc(-c3ccc(Br)o3)no2)cc1 | -18.3% (inactive)
CCOc1ccc(-c2ccc(SCC(=O)N3CCOCC3)nn2)cc1 | -7.13% (inactive)
NC(=O)c1ccc[n+]([C@H]2O[C@@H](COP(=O)([O-])OP(=O)(O)OC[C@H]3O[C@@H](n4cnc5c(N)ncnc54)[C@H](O)[C@@H]3O)[C@H](O)[C@@H]2O)c1 | -10.8% (inactive)
CN1CCCN(C(=O)COc2ccc(F)cc2Cl)CC1 | 0.57% (inactive)
Cc1cc(NC(=O)COC(=O)c2cccc(S(=O)(=O)N(C)C3CCCCC3)c2)no1 | -11.6% (inactive)
COC(=O)c1sccc1NC(=S)NCc1ccc(Cl)cc1 | 33.3% (inactive)
COC(=O)CNc1n[nH]c(=S)[nH]c1=O | 26.9% (inactive)
C/[N+]([O-])=C1\Cc2ccccc2C1=O | -21.2% (inactive)
NC1=C(Br)C(=O)c2ccccc2C1=O | 22.2% (inactive)
Clc1ccc2c(NCc3ccccn3)ccnc2c1 | -0.79% (inactive)
O=C(NCc1cccs1)C(=O)NCC(c1ccco1)N1CCN(c2ccc(F)cc2)CC1 (stereo not given) | 1.68% (inactive)
CCC(=O)N1CCc2cc(S(=O)(=O)NCCCN3CCN(Cc4ccccc4)CC3)ccc21 | -9.6% (inactive)
COc1ccc(NC(=O)C(Cc2ccccc2)n2cccc2)cc1 (stereo not given) | 9.62% (inactive)
CC(C)NC(=O)c1cc(-c2ccc(Br)cc2)on1 | 10.1% (inactive)
CC(=O)NCc1ccc(C(=O)CCl)cc1 | 18.7% (inactive)
Cc1c(C)n(C)c2ccc(C(=O)NCc3cccs3)cc12 | -3.78% (inactive)
O=C(NCCCN1CCOCC1)C(C(=O)c1ccccc1)n1ccccc1=O (stereo not given) | 2.1% (inactive)
COc1ccc(Cl)cc1NC(=O)CCN1CCOCC1 | 13.3% (inactive)
CCCC1(c2ccccc2)NC(=O)N(CC(=O)Nc2cc(S(=O)(=O)N3CCOCC3)ccc2Cl)C1=O (stereo not given) | -4.71% (inactive)
Cc1ccc(C)c(NC(=O)CSc2nnc([C@@H](N)Cc3c[nH]c4ccccc34)o2)c1 | 33.6% (inactive)
COc1ccc(C(=O)C2CCN(CC(=O)Nc3cc(C)cc(C)c3)CC2)cc1 | 26.4% (inactive)
COCCNC(=O)c1cccc(OC2CCN(Cc3ccccc3C)CC2)c1 | -4.82% (inactive)
O=C(O)c1ccc(CSc2nnnn2C2CCCCC2)cc1 | -28% (inactive)
COCCNC(=O)CN(C(=O)CCC(=O)Nc1ccccn1)c1ccc(F)c(Cl)c1 | 1.46% (inactive)
COCCN1C(=O)C(=O)/C(=C(/O)c2cccc(OC)c2)C1c1ccncc1 (stereo not given) | 4.45% (inactive)
Cc1ccc(CCN2C(=O)CCC2(C)C(=O)NC2CCCC2)cc1 (stereo not given) | 2.68% (inactive)
FC(F)(F)c1ccccc1NC1=NCCC1 | 7.38% (inactive)
CCN(CC)CC#CC(C)OCOCC#CCOC (stereo not given) | -8.61% (inactive)
